# From the OligoGym collection
# Key:
# Test in all cases: pooled miR-30 sensor sort-seq; sequence = guide strand
# Conditions in all cases: shRNA
# TMEM130 = biological target: TMEM130
# TMEM156 = biological target: TMEM156
# TMEM147 = biological target: TMEM147
# TMEM140 = biological target: TMEM140
# TMEM218 = biological target: TMEM218
# TMOD3 = biological target: TMOD3
# TMEM90B = biological target: TMEM90B
# TNFAIP2 = biological target: TNFAIP2
# TMEM8B = biological target: TMEM8B
# TNFAIP6 = biological target: TNFAIP6
# TNPO2 = biological target: TNPO2
# TRAPPC2 = biological target: TRAPPC2
# TRIM38 = biological target: TRIM38
# TRMT1 = biological target: TRMT1
# TSC1 = biological target: TSC1
# TSC22D2 = biological target: TSC22D2
# TSC22D3 = biological target: TSC22D3
# TSEN34 = biological target: TSEN34
# TTLL3 = biological target: TTLL3
# TXLNG = biological target: TXLNG
# UBXN2A = biological target: UBXN2A
# UNC5D = biological target: UNC5D
# UST = biological target: UST
# VDAC3 = biological target: VDAC3
# VAX1 = biological target: VAX1
# Further: reference of the scale not given here.
sequence,measurement,setting,value
TATTGTCTCAGCCACAGCCCAG,sensor-assay potency score (higher = more potent),TMEM130,-1.4
TTAAGAGAACAGATGTAGGTTT,sensor-assay potency score (higher = more potent),TMEM156,0.112
TTGTACTCGGACAGGCCGCTGC,sensor-assay potency score (higher = more potent),TMEM147,-1
TTTTATATCCATCTCCAGGTGC,sensor-assay potency score (higher = more potent),TMEM156,-0.346
ATAGTTATAATAGACCACGGAG,sensor-assay potency score (higher = more potent),TMEM130,-0.516
TAGAAGCCGATTCTCAGGTTGG,sensor-assay potency score (higher = more potent),TMEM140,-0.232
TGTGGTACAGATCATAGCGTGT,sensor-assay potency score (higher = more potent),TMEM147,-0.505
TTGTAGGTGATGAAGTAGGGGA,sensor-assay potency score (higher = more potent),TMEM147,-0.423
TTATCATCCAGACCTGAGCAGA,sensor-assay potency score (higher = more potent),TMEM147,-0.978
TTCAAGGTCACGGTCATCTTTT,sensor-assay potency score (higher = more potent),TMEM130,-0.705
AATGTGTATACAATCATTCGGG,sensor-assay potency score (higher = more potent),TMEM156,-0.0136
TGCTCATGAACAGCAGCTGGTC,sensor-assay potency score (higher = more potent),TMEM140,-1.48
TCTCTCATCACTGTTGCACTGG,sensor-assay potency score (higher = more potent),TMEM140,0.0267
TTGTCCTTGGCCACCAGGCTGG,sensor-assay potency score (higher = more potent),TMEM130,-1.04
TTTGTCTCTATGACTCTGCCAC,sensor-assay potency score (higher = more potent),TMEM156,-0.207
TTGCTGAGTGGCATTCCGCAGG,sensor-assay potency score (higher = more potent),TMEM130,-0.984
TTGGAGTCTATGCTCATCTGGA,sensor-assay potency score (higher = more potent),TMEM147,-0.274
TTCTGCTTCACAGCCCTCGTGG,sensor-assay potency score (higher = more potent),TMEM130,-0.803
ATGCTCATGAACAGCAGCTGGT,sensor-assay potency score (higher = more potent),TMEM140,-1.09
TGACACTGTAGGGTGCTGGTGT,sensor-assay potency score (higher = more potent),TMEM140,0.184
AACATAATGGATTAAAACCAAG,sensor-assay potency score (higher = more potent),TMEM218,-1.68
TAACGCATCAATCAGTGCCAGA,sensor-assay potency score (higher = more potent),TMOD3,-1.33
TTACAGAACTTTGTATTCGTTA,sensor-assay potency score (higher = more potent),TMOD3,0.0652
TTAATTAAACCATTCCTCTTGC,sensor-assay potency score (higher = more potent),TMEM90B,0.249
TTGTATATTGCTAATGCGGTGG,sensor-assay potency score (higher = more potent),TMEM90B,-0.114
TTATATTACAGAACTTTGTATT,sensor-assay potency score (higher = more potent),TMOD3,-0.879
TTTCTCAGCATTCATCTGGTAA,sensor-assay potency score (higher = more potent),TMEM90B,-0.53
TTATTTCTCAGCATTCATCTGG,sensor-assay potency score (higher = more potent),TMEM90B,0.827
TAGTTCTCTTCAAACTCTCTTC,sensor-assay potency score (higher = more potent),TMOD3,-0.63
TATTTCTCAGCATTCATCTGGT,sensor-assay potency score (higher = more potent),TMEM90B,0.677
TAGAGGATGATGTTGGGCCGGT,sensor-assay potency score (higher = more potent),TMEM90B,-0.523
TCACTCTCTGTGTCGCTTGAGT,sensor-assay potency score (higher = more potent),TMEM90B,-1.01
TCAACATACATACAAAAGCAGT,sensor-assay potency score (higher = more potent),TNFAIP2,-1.49
TAGGTGAGCGCATCTGCACTGT,sensor-assay potency score (higher = more potent),TMEM8B,-0.509
TATAGCATTAGCTGCTCTGGTT,sensor-assay potency score (higher = more potent),TMOD3,-0.335
TATCAAACACGCTAACTCCTAC,sensor-assay potency score (higher = more potent),TNFAIP2,-0.68
TTGGCAATAACATTGGCCCTGT,sensor-assay potency score (higher = more potent),TNFAIP2,-0.0405
TTTCATTATCTCTTAACGCATC,sensor-assay potency score (higher = more potent),TMOD3,-0.758
TTACAATTTGATAACAACTAAA,sensor-assay potency score (higher = more potent),TMOD3,-1.42
ATCATTTGTACTGTACAGCATC,sensor-assay potency score (higher = more potent),TMEM90B,-1.17
TATCTATGCATGACAGTTTGGG,sensor-assay potency score (higher = more potent),TMEM8B,-0.202
TATCTGTGAGCCCAAGTCCAGC,sensor-assay potency score (higher = more potent),TNFAIP2,-1.63
TTTTTGTTATAGCATTAGCTGC,sensor-assay potency score (higher = more potent),TMOD3,-1.37
TAATTCGTCAGCTGCTTGCCTC,sensor-assay potency score (higher = more potent),TNFAIP2,-0.825
TAGGGCACATAGTCTTCCCTGT,sensor-assay potency score (higher = more potent),TMOD3,-0.185
TACTTGAGTCTAATGTGCCAGT,sensor-assay potency score (higher = more potent),TNFAIP6,-0.543
TTTTCTTCTGTAAAAGTCTGTA,sensor-assay potency score (higher = more potent),TMOD3,-0.198
TGTGTCGCTTGAGTAGTCGCTC,sensor-assay potency score (higher = more potent),TMEM90B,0.302
TTTCTCTTCCAGTTCTGTCTTC,sensor-assay potency score (higher = more potent),TNFAIP2,-0.182
TTCATCTGGTAACTTAAGCAGC,sensor-assay potency score (higher = more potent),TMEM90B,-0.817
TTCTGTCTTCCATTCCACCATT,sensor-assay potency score (higher = more potent),TNFAIP2,-1.13
TCAATCTTGATGGCACTGGGGT,sensor-assay potency score (higher = more potent),TNFAIP2,-0.553
TCGATGAAGGTGGTCTCGCAGC,sensor-assay potency score (higher = more potent),TMEM90B,-1.08
TATTTCAACATAATCAGCCAAG,sensor-assay potency score (higher = more potent),TNFAIP6,-1.38
TCGGACATGTAAACAAACCAAG,sensor-assay potency score (higher = more potent),TNFAIP2,-1.46
TTTTTCTTCTGTAAAAGTCTGT,sensor-assay potency score (higher = more potent),TMOD3,0.6
TTCAACAAGATGAGCATCGTTT,sensor-assay potency score (higher = more potent),TMOD3,-0.31
TATCGTTTACAAAGAGTCCTTG,sensor-assay potency score (higher = more potent),TNFAIP2,-0.0149
TTCTGCTCCATGGACATCCGGA,sensor-assay potency score (higher = more potent),TNFAIP2,-0.115
TTGAGTAGTCGCTCTCCAGCTC,sensor-assay potency score (higher = more potent),TMEM90B,-0.0875
TAGCTCCAGAGCTCGGTCCATC,sensor-assay potency score (higher = more potent),TNFAIP2,-1.52
TTTGAGTTTATCCTGCACGATG,sensor-assay potency score (higher = more potent),TNPO2,-1.1
TTTTCCAGCAGTGTCTTGGGTG,sensor-assay potency score (higher = more potent),TNPO2,-0.0437
TTCAAGTACATGTTGTTCGATA,sensor-assay potency score (higher = more potent),TRAPPC2,-0.28
TTTATTCCATCTTCTTGTCTTA,sensor-assay potency score (higher = more potent),TRAPPC2,-0.31
TTCACATCGAAGTAAAGCTTGG,sensor-assay potency score (higher = more potent),TRIM38,-0.536
TTCTTGATCCGTCTCTTTGAGG,sensor-assay potency score (higher = more potent),TRIM38,-1.24
TCTCCTGGAACCTTGATCTGGA,sensor-assay potency score (higher = more potent),TRMT1,-0.0549
TTGCGTGTCCTTCTCTCCTGGA,sensor-assay potency score (higher = more potent),TRMT1,-0.847
TAGAGTGACAGAACCTTTGCTG,sensor-assay potency score (higher = more potent),TSC1,0.691
TCAACAGGAATAGCTATGCTGA,sensor-assay potency score (higher = more potent),TSC22D2,-0.503
ATGGTCTGGTCGATGTTGCGGT,sensor-assay potency score (higher = more potent),TSC22D3,-0.997
ATTGAGGTTCTCAAAGACCAGC,sensor-assay potency score (higher = more potent),TSC22D3,-1.14
TCTCTGTAGATACTGTAGCGCA,sensor-assay potency score (higher = more potent),TSEN34,-0.97
TATGCTGTTGAGCTTGTCGGTA,sensor-assay potency score (higher = more potent),TSC22D3,-0.561
TAGTATTCCATACACGTCCATC,sensor-assay potency score (higher = more potent),TSC22D2,-1.07
TAGGACATCTCTTGGCACCAGC,sensor-assay potency score (higher = more potent),TSC22D3,-0.981
TTTTCTTCTAGTATCGTCGACT,sensor-assay potency score (higher = more potent),TSC22D2,-0.0154
TAGCTGTGACACAGCAGTCAAG,sensor-assay potency score (higher = more potent),TSC22D2,-1.48
TTGTTGTCTATGGCCACCACGC,sensor-assay potency score (higher = more potent),TSC22D3,-1.5
AAAACTTCCACTTCTTCTCTTA,sensor-assay potency score (higher = more potent),TSC22D2,0.265
TCTCTCACAGCATACATCAGAT,sensor-assay potency score (higher = more potent),TSC22D3,-0.863
TTCTTCATAGGAACAGTCGTTG,sensor-assay potency score (higher = more potent),TSC22D3,-0.524
TTATGCTGTTGAGCTTGTCGGT,sensor-assay potency score (higher = more potent),TSC22D3,-0.79
TTCTCTTACTGCATACATCAAA,sensor-assay potency score (higher = more potent),TSC22D2,-0.826
TGAGCTTGTCGGTATTGAGGTT,sensor-assay potency score (higher = more potent),TSC22D3,-0.394
TTCTTCTCCACCAGCTCTCGGA,sensor-assay potency score (higher = more potent),TSC22D3,-1.12
TTCGATCTTGTTGTCTATGGCC,sensor-assay potency score (higher = more potent),TSC22D3,0.125
AACTTCTCCAGCTGCTCTGGGC,sensor-assay potency score (higher = more potent),TSC22D3,-1.22
TCGTTGATCAGGTAGCAGGGGT,sensor-assay potency score (higher = more potent),TSC22D3,-0.312
TCTTTAGACTGGACACGCCAGT,sensor-assay potency score (higher = more potent),TSEN34,-1.04
TTGTCGGTATTGAGGTTCTCAA,sensor-assay potency score (higher = more potent),TSC22D3,-1.48
TTGTCTATGGCCACCACGCTGG,sensor-assay potency score (higher = more potent),TSC22D3,-0.721
TCTAGTTTCTGCTTCTTAGCAG,sensor-assay potency score (higher = more potent),TSEN34,0.419
TAAAACTTCCACTTCTTCTCTT,sensor-assay potency score (higher = more potent),TSC22D2,0.683
TAGCTGGGAGTTCTTCTCCACC,sensor-assay potency score (higher = more potent),TSC22D3,-1.58
TTGCCAGGGTCTTCAACAGGGT,sensor-assay potency score (higher = more potent),TSC22D3,-0.965
TTCTTCACCAGATCCATGGCCT,sensor-assay potency score (higher = more potent),TSC22D3,0.0668
TCGATCTTGTTGTCTATGGCCA,sensor-assay potency score (higher = more potent),TSC22D3,-0.64
TTGAGCTTGTCGGTATTGAGGT,sensor-assay potency score (higher = more potent),TSC22D3,-0.00573
TCTTCTAGTATCGTCGACTTGC,sensor-assay potency score (higher = more potent),TSC22D2,0.0712
TTTAACAGTGCATTTTCTCGTT,sensor-assay potency score (higher = more potent),TSC22D2,0.0173
TATTCCATACACGTCCATCGGC,sensor-assay potency score (higher = more potent),TSC22D2,-0.556
ATGCTGTTGAGCTTGTCGGTAT,sensor-assay potency score (higher = more potent),TSC22D3,-1.17
TTCAGGGCTCAGACAGGACTGG,sensor-assay potency score (higher = more potent),TSC22D3,-0.708
TTAACAGTGCATTTTCTCGTTC,sensor-assay potency score (higher = more potent),TSC22D2,-0.691
TTGTTGTTCTCCCCGCTGCTGC,sensor-assay potency score (higher = more potent),TSC22D3,-1.15
TGTTCTCACGCTCTAGCTGGGA,sensor-assay potency score (higher = more potent),TSC22D3,-0.875
TAGTATCGTCGACTTGCCCGAC,sensor-assay potency score (higher = more potent),TSC22D2,-0.774
TAAATCATCGAAGTCGAACAGC,sensor-assay potency score (higher = more potent),TTLL3,-0.665
ATTTGCTTCTGAACACTCCTGC,sensor-assay potency score (higher = more potent),TXLNG,0.776
TTGTACTTATCTAAACATCTTC,sensor-assay potency score (higher = more potent),UBXN2A,-0.32
TTAAATTTCTGGACAATCCTTT,sensor-assay potency score (higher = more potent),UBXN2A,0.433
TTAAAATGTATCAAACATCTAA,sensor-assay potency score (higher = more potent),UNC5D,0.16
TTAGTCTACCAGGACATCTTGT,sensor-assay potency score (higher = more potent),UNC5D,-0.288
TTCAAGAATACACTCATTGATA,sensor-assay potency score (higher = more potent),UST,-0.731
TTCATTTTTAGTAAGCCTGGTT,sensor-assay potency score (higher = more potent),UST,0.157
TTCAGGTCTATCTTGACCATGC,sensor-assay potency score (higher = more potent),VDAC3,-0.432
TTTTGTTACAATCCTCAGCAGC,sensor-assay potency score (higher = more potent),VAX1,-0.447
TCCTTTGTTGAAGACATCCTTA,sensor-assay potency score (higher = more potent),VDAC3,-0.879
